Luc counter: blocks Kinase-Glo luciferase, a counter-screen artifact. Q27757. Kinase-Glo luciferase, ATP luminescence, 8 min. Potency, µM (titrated, usually from 38.3 µM), usual class: inhibitors. hit rate 0.28% among 200,000. AID 1379; also: nearly all actives have a fitted effect of over 60% in size
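Compounds were added to a substrate mix at pH 7.2 (50 mM imidazole, 10 uM ATP, within the enzyme's linear range), followed by Kinase-Glo detection reagent; luminescence was measured after 8 minutes at ambient temperature.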
Rab9 prom act: activates the Rab9 promoter; Huh7 Rab9 promoter-luciferase reporter, luminescence, 24 h; Potency, µM (top dose mostly 9.22 µM), actives largely listed as activators; hit rate 2.8% among 320,000; AID 485297; also: nearly all actives have a fitted effect of over 60% in size
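Using Huh7 cells stably transfected with Rab9 promoter–luciferase, compounds were incubated 24 h at 37 °C, 5% CO2; luciferase luminescence was read 10 min after reagent addition.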
FLuc modulator: firefly luciferase modulation, counter-screen for miR-21 project. P08659. purified FLuc, Km substrates, luminescence inhibition. Potency, µM (titrated, usually from 57.5 µM), usual class: inhibitors. hit rate 6.9% among 360,000. AID 588342; also: nearly all actives have a fitted effect of over 55% in size
Target sequence (P08659 whole entry, looked up): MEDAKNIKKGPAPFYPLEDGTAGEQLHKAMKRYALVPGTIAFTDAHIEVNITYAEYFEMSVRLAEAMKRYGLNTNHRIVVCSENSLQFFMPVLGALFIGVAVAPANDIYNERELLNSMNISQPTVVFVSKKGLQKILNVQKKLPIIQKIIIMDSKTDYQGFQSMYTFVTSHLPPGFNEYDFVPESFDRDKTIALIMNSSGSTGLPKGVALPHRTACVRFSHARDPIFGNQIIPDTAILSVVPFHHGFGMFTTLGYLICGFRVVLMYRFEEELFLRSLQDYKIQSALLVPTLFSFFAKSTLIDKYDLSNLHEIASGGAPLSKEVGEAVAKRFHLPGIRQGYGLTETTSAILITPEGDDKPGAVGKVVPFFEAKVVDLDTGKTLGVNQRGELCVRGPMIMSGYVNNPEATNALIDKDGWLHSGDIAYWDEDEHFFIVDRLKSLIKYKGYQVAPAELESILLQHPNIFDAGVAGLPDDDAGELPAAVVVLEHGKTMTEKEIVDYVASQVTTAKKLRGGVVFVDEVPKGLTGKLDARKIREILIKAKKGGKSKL
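Biochemical qHTS of compounds, final roughly 60 µM downward over six points, against 10 nM purified firefly luciferase using Km concentrations of substrates (10 uM D-luciferin, 10 uM ATP) in Tris acetate pH 7.5 buffer; luminescence output.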
ELG1 genotoxic: inducers of genotoxicity in HEK293T ELG1-luciferase cells; HEK293T ELG1-luciferase reporter, luminescence, 16 h; Potency, µM (doses to about 46 µM), actives largely listed as activators; hit rate 1.3% among 330,000; also: nearly all actives have a fitted effect of over 60% in size
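HEK293T cells expressing luciferase-tagged ELG1 were exposed to compound or DMSO vehicle for 16 hr at 37 °C and 5% CO2. Luciferase activity was then measured with ONE-Glo after 30 min at room temperature.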
SMN2 splice enh: SMN2 splice variant enhancement | Potency, µM (top dose mostly 46.1 µM), usual class: activators | hit rate 2.8% among 210,000 | HEK293 SMN2-luciferase splicing reporter, luminescence, 30-36 h; also: nearly all actives have a fitted effect of over 55% in size
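HEK293 cells carry an SMN2 minigene-luciferase reporter in which exon 7 inclusion puts luciferase in frame. Cells were seeded at 2000 cells/well, attached for 10-12 hours, then exposed to compounds for 30-36 hours at 37C before ONE-Glo luminescence.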
NPC1 prom act: activates the NPC1 promoter | Huh7 NPC1 promoter luciferase reporter, 24 h | Potency, µM (highest dose often 9.22 µM), actives largely listed as activators | hit rate 2.4% among 320,000 | AID 485313; also: nearly all actives have a fitted effect of over 60% in size
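Stably transfected Huh7 (NPC1 promoter→luciferase), 1500 cells/well in Opti-MEM + 10% FBS, 2 h settle, then compound 24 h at 37 °C. Luminescence after 10 min with Amplite reagent.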
Hits are given with their value; – = inactive; ? = inconclusive; · = no result given; [ ] = dose if it differs, or a comment. Hits are enriched below; roughly 7.3% of the tested compounds scored in any of these assays. Calls follow the shape of the dose curve; as a rule, active = well fitted curve in the direction sought with a large enough effect; inconclusive = small, poorly fitted or top-dose-only effect, or another doubt; inactive = no such curve, though single readings can be large; an effect the other way counts as inactive or inconclusive.

SMILES | Luc counter | Rab9 prom act | FLuc modulator | ELG1 genotoxic | SMN2 splice enh | NPC1 prom act
CCN(Cc1ccccc1)C(=O)c1cc(COc2c(F)cccc2F)on1 | · | – | – | – | · | –
Clc1ccc(Oc2cnc3ccccc3n2)cc1 | – | – | ? | – | – | –
Cc1cc(S(=O)(=O)NCc2cccs2)ccc1-n1cnnn1 | – | – | – | – | – | –
Cc1ccc(NC(=O)Cc2nc(CSc3nnc(-c4ccc5c(c4)OCO5)o3)cs2)cc1 | – | ? | 8.5µM | – | – | ?
Cc1c(NC(=O)c2ccc(Br)o2)cccc1C(=O)O | – | 2.5µM | 21µM | ? | ? | ?
C/C(CC(=O)Nc1cccnc1)=N/NC(=O)COc1ccc(Cl)cc1Br | · | – | – | – | · | –
Cc1ccc(-c2cc(C(=O)N3CCCCC3)c3ccccc3n2)cc1C | · | – | 2.4µM | – | · | –
O=C(Nc1cccc(Cl)c1)c1c(NC(=O)C(F)(F)F)sc2c1CCCC2 | · | · | 16.9µM | · | – | ·
Cc1oc(-c2cc(F)ccc2F)nc1CN1CCN(c2ncnc3ccccc23)CC1 | – | – | 27µM | – | · | –
CCOc1ccccc1NC(=O)C1CCN(S(=O)(=O)c2cccs2)CC1 | · | · | – | · | – | ·
O=C(CSc1nnc(-c2ccccc2Cl)o1)N1CCCCC1 | – | ? | 15µM | 4.6µM | 16µM | ?
COc1cccc(Nc2ccc(N3CCCCC3)cc2)c1OC | · | 2.8µM | ? | ? | · | 3.5µM
COc1ccc(NC(=O)c2cc3ccccc3cc2O)cc1 | · | 2.2µM | 0.95µM | ? | · | 2.2µM
O=C(N/N=C/c1cccnc1)c1cccc(N2CCCC2=O)c1 | · | – | ? | – | · | –
Cc1ccc(NC(=O)c2cc(N(C)C)ccc2[P+](=O)O)cc1 | – | – | 19µM | ? | – | –
O=C(COC(=O)/C=C/c1ccc(Cl)cc1Cl)Nc1ccc2c(c1)OCCO2 | – | – | – | – | – | –
Cc1c(NC(=S)N/N=C/c2cc([N+](=O)[O-])ccc2O)c(=O)n(-c2ccccc2)n1C | · | – | 27µM | – | · | –
CSc1ccccc1NC(=O)C1CC(c2c(F)cccc2Cl)=NO1 (stereo unspecified) | · | – | 17µM | ? | · | –
O=C(OCC(=O)N1CCCCCC1)c1cccs1 | – | ? | 13µM | ? | ? | ?
COC(=O)C(Sc1nc(C)cc(C)c1C#N)c1ccccc1 (stereo unspecified) | – | – | – | – | ? | –
O=C1CNC(=S)N1c1nc(-c2ccccc2)cs1 | – | 2.82µM | 2.69µM | ? | 11.2µM | 2.82µM
COc1cccc(/C=C(\C#N)c2nc3ccccc3[nH]2)c1OCC(=O)O | · | – | – | – | · | –
Cc1cccc(/C=C\c2ccccc2)n1 | 11.2µM | · | · | · | · | ·
Cc1sc(NC(=O)Nc2ccccc2)c(C(N)=O)c1C | – | 2µM | 7.57µM | – | · | ?
CCN(CC)c1ccc(C(=O)NNC(=O)CCl)cc1 | – | – | – | – | – | –
SMILES | Luc counter | Rab9 prom act | FLuc modulator | ELG1 genotoxic | SMN2 splice enh | NPC1 prom act
O=c1[nH]ncc(N/N=C\c2cccs2)c1Cl | – | – | – | 21µM | ? | –
CC(Sc1nnc(C(F)(F)F)n1C)C(=O)NC(N)=O (stereo unspecified) | – | – | – | – | – | –
Cc1ccc(/C(N)=N/OC(=O)c2ccc3c(c2)OCO3)cc1 | – | 2.82µM | 2.13µM | ? | 12.6µM | 3.16µM
COc1ccc(O)c(C2=Nc3ccccc3N=C(c3ccccc3)C2)c1 | · | – | – | – | ? | –
CCOc1ccc2nc(SCC(=O)Nc3cccc(S(=O)(=O)NC4=NCCCCC4)c3)[nH]c2c1 | – | – | 21µM | – | – | –
O=C(CSc1nnc(CN2CCCCCC2=O)n1-c1ccccn1)NCC(F)(F)F | – | – | – | – | – | –
CN(C1CCCCC1)S(=O)(=O)c1ccc2c(c1)c(=O)c(C(=O)NCCN1CCCC1)cn2C | – | – | – | – | ? | –
COc1ccc2c(c1OC)C(=O)OC2Nc1nc(-c2cc3cc(Br)ccc3oc2=O)cs1 (stereo unspecified) | · | 1.4µM | 21µM | ? | · | 2µM
Nc1n[nH]c(N)c1N=Nc1ccc(Cl)cc1 | – | – | 15µM | ? | – | –
COc1ccc(C2(c3ccc(OC)cc3)NC(=O)N(CC(=O)NC(C)C)C2=O)cc1 | · | – | – | – | · | –
CCN(CC1CCCO1)C(=O)c1cc(COc2cc(C)c(Cl)c(C)c2)on1 (stereo unspecified) | · | 2.24µM | 13.5µM | ? | · | 3.16µM
COc1ccc(Cc2nc(-c3cccs3)no2)cc1 | – | ? | 15µM | ? | ? | ?
CC(=O)c1cccc(S(=O)(=O)NCC2CCCCC2)c1 | – | ? | – | – | ? | 0.0005µM
CCC(=O)Nc1ccc(Cl)c(NC(=O)c2cccc(OC)c2)c1 | – | – | – | – | – | –
O=C(CCCN1C(=O)S/C(=C/c2ccccc2)C1=S)Nc1ccc(C(=O)O)cc1 | · | – | – | – | · | –
CCS(=O)(=O)N1CCN(c2ccc(C(=O)NC3C4CC5CC(C4)CC3C5)cc2[N+](=O)[O-])CC1 (stereo unspecified) | – | – | – | – | – | –
O=c1c2ccccc2oc2cc(-c3ccc(CN4CCOCC4)cc3)ccc12 | · | ? | 6.75µM | – | · | 2.24µM
CC1=CC(C)(C)Nc2ccc(OC(=O)c3cccnc3)cc21 | – | – | – | – | – | –
Cc1occc(=O)c1OC(=O)Nc1ccc(Cl)c(Cl)c1 | – | – | – | – | – | –
N#CCOC(=O)c1cc(S(=O)(=O)N2CCCCC2)ccc1N1CCOCC1 | · | – | – | – | · | –
NC(=S)N/N=C1\CC(c2ccc3c(c2)OCCCO3)Oc2ccc(F)cc21 (stereo unspecified) | · | – | 15.1µM | – | · | –
CCOC(=O)COc1ccc(/C=C2/C(=O)NN(c3ccc(F)cc3)C2=O)cc1OC | · | – | ? | – | · | –
Cc1nc2ccc(CCO)cc2s1 | – | – | – | – | – | –
Cc1ccc(OCCOc2ccc(Br)cc2)c([N+](=O)[O-])n1 | – | ? | 9.5µM | ? | 11µM | ?
O=C(O)c1ccc(Cl)c(S(=O)(=O)Nc2ccc(S(=O)(=O)Nc3cccc(Cl)c3)cc2)c1 | · | – | – | – | · | –
CC(C)c1ccc(Nc2ncnc3c2nc2n3CCCC2)cc1 | · | · | 5.4µM | · | · | ·
CC(C)(C)c1ccc(-c2noc(-c3ccno3)n2)cc1 | · | 1.41µM | 1.9µM | ? | · | 1.26µM
Cc1cccc(NC(=O)Nc2ccc3c(c2)CCC3)c1 | · | 1.78µM | 3.01µM | ? | · | 2µM
Brc1ccccc1-c1nnc(CSc2nnc3sc4ccccc4n23)o1 | – | 4µM | ? | – | – | –
COc1cc(/C=C2/C(=O)NN(c3ccc(Cl)cc3)C2=O)cc(OC)c1O | · | – | 12µM | – | · | –

From PubChem BioAssay
